Here are results for 16 compounds from PubChem BioAssay (NCATS).

“And” between values parts separate entries of the source, which are not always exact repeats. Identical values can stand only once. Inconclusive results are not listed. Unmarked numbers belong to inactive results. The source made the active and inactive calls. The call rests on the fitted dose curve; in most records, active means well fitted curve in the direction sought with a large enough effect; inconclusive means small, poorly fitted or top-dose-only effect, or another doubt; inactive means no such curve, though single readings can be large; an effect the other way counts as inactive or inconclusive.

The nature of test [1]: Viability qHTS for spleen associated tyrosine kinase inhibitor (SYKi) naive MV4-11 cells (AID 1963823). Further: nearly all actives have a fitted effect of over 40% in size. Put shortly: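 CellTiter-Glo luminescence, 10 min room-temperature incubation, gave viability. Cells: naive MV4-11 (500/well), treated 72 hr at 37 C, 5% CO2.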
In general terms: qHTS replaces the single test concentration by a dilution series.

The nature of test [2]: Viability qHTS for spleen associated tyrosine kinase inhibitor (SYKi) drug resistant MV4-11 cells (AID 1963824). Further: nearly all actives have a fitted effect of over 35% in size. The gist of the method:
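SYK inhibitor-resistant MV4-11 AML cells, 500 per well, added to predispensed compounds and incubated 72 hr at 37 C, 5% CO2. Viability measured by CellTiter-Glo luminescence after 10 min at room temperature.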

A short description of test [3]: Quantitative highthroughput screen to assess conditional lethalithy of NOMO1 cells grown in RPMI1640 with untreated serum (RPMI+s) (AID 1963876). Further: nearly all actives have a fitted effect of over 35% in size.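 On Viability: 100% = DMSO wells and 0% = empty wells without cells.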 The gist of the method:
(§1)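 Each medium arm—HPLM with 10% dialyzed FBS, or RPMI1640 with 5 mM glucose and 10% untreated or dialyzed FBS—was screened against an 11-point, 3-fold compound titration for 48 h at 37 °C, with CellTiter-Glo luminescence as endpoint.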

The nature of test [4]: Quantitative highthroughput screen to assess conditional lethalithy of NOMO1 cells grown in RPMI1640 with dialyzed fetal bovine serum (RPMI+ds) (AID 1963877). Further: nearly all actives have a fitted effect of over 30% in size.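 On Viability: series mostly up to about 46 µM; 100% = DMSO control wells and 0% = empty wells.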 The gist of the method:
as §1

A short description of test [5]: Quantitative highthroughput screen to assess conditional lethalithy of NOMO1 cells grown in Human Plasma-Like Medium with dialyzed fetal bovine serum (HPLM+ds) (AID 1963878). Further: nearly all actives have a fitted effect of over 35% in size.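 On Viability: 100% = DMSO wells and 0% = empty wells on each plate.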 Put shortly:
as §1

The nature of test [6]: Quantitative highthroughput screen to assess conditional lethalithy of P12 Ichikawa cells grown in Human Plasma-Like Medium with dialyzed fetal bovine serum (HPLM+ds) (AID 1963879). Further: nearly all actives have a fitted effect of over 35% in size. On Viability: series mostly up to about 46 µM. Conditions: Potency: viability. The gist of the method:
as §1

Test [7] in a line: Quantitative highthroughput screen to assess conditional lethalithy of P12 Ichikawa cells grown in RPMI1640 with dialyzed fetal bovine serum (RPMI+ds) (AID 1963880). Further: nearly all actives have a fitted effect of over 35% in size.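 On Viability: 100% = DMSO wells and 0% = empty wells on each plate.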 Conditions: Potency: P12-Ichikawa viability. Put shortly:
as §1

Test [8] is described as follows: Quantitative highthroughput screen to assess conditional lethalithy of SEM cells grown in Human Plasma-Like Medium with dialyzed fetal bovine serum (HPLM+ds) (AID 1963882). Further: nearly all actives have a fitted effect of over 35% in size. On Viability: series mostly up to about 46 µM. The gist of the method: as §1
Test [9] is described as follows: Quantitative highthroughput screen to assess conditional lethalithy of SEM cells grown in RPMI1640 with unreated serum (RPMI+s) (AID 1963883). Further: nearly all actives have a fitted effect of over 35% in size.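 On Viability: 100% = DMSO wells and 0% = empty wells without cells.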 The gist of the method: as §1
A short description of test [10]: Cellular viability qHTS for adrenocortical cancer (ACC) cell line SW-13 (AID 1963989). Further: nearly all actives have a fitted effect of over 65% in size.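 On activity (max response): cells grown in serum-free medium with ITS supplement; on the % scale 0 is the no-effect control and ±100 the full control effect.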 The note with it: SW-13 ACC cells viability, CellTiter-Glo, 48 h; activity (max response): active compounds read low. Put shortly: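 Compound titrations (up to 46 uM final, in DMSO) were applied to SW-13 cells for 48 h at 37C/5% CO2. Reading used CellTiter-Glo after 20 min at room temperature; fitted curves yielded IC50 and efficacy.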

The nature of test [11]: Cellular viability qHTS for adrenocortical cancer (ACC) cell line NCI-H295R (AID 1963990). Further: nearly all actives have a fitted effect of over 60% in size. Put shortly:
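Readout: CellTiter-Glo luminescence, 20 min RT. Exposure: 48 h, 37C/5% CO2. Cells: NCI-H295R, ITS-DMEM serum-free. Range: up to 46 uM. Analysis: 4PL fit, IC50 plus efficacy.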

Test [12] in a line: Quantitative highthroughput screen to assess conditional lethalithy of P12 Ichikawa cells grown in RPMI1640 with untreated serum (RPMI+s) (AID 1963881). Further: nearly all actives have a fitted effect of over 35% in size.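 On Viability: series mostly up to about 46 µM; 100% = DMSO wells and 0% = empty wells without cells.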 The note with it: Potency: viability. Put shortly:
as §1

The nature of test [13]: Quantitative highthroughput screen to assess conditional lethalithy of SEM cells grown in RPMI1640 with dialyzed fetal bovine serum (RPMI+ds) (AID 1963884). Further: nearly all actives have a fitted effect of over 35% in size.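 On Viability: series mostly up to about 46 µM; 100% = DMSO control wells and 0% = empty wells without cells.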 Put shortly: as §1
Potency means the concentration at half of the fitted maximal effect.

Consider `COc1ccc(-c2ccc3ncc4c(c3c2)n(-c2ccc(N3CCNCC3)c(C(F)(F)F)c2)c(=O)n4C)cn1`, for which the Potency in test [1] was 0.0263 µM (active); in [2], 13 nM (active) and 16.4 nM (active) and 29.5 nM (active); in test [3], 0.526 µM (active); in [4] it was 0.469 µM (active); in test [5] it was 0.148 µM (active); in [6], 1.05 µM (active). Besides, the Potency in test [7] was 0.187 µM (active); in [8], 0.0743 µM (active); in [9] it was 0.0209 µM (active); in test [10] it was 316 nM (active); in [11], 0.126 µM (active).

With `CC[C@@H](C)[C@H](NC(=O)[C@H](CC1CCCCC1)NC(=O)c1ccno1)C(=O)N1CCC2(CCc3ccccc32)CC1`, the Potency in test [1] is 13 µM (active); in [2] it was 18.4 µM (active). Also, the Potency entry in test [3], in test [4], in test [5], in test [6], in [7] and in [12] was “inactive” each time. Also, in test [11], the Potency entry is “inactive”. In [10], the activity (max response) was -1.23%.

For `CCC(C)SSc1ncc[nH]1` (stereo not given), the Potency in [1] was 9.34 µM (active); in test [2], 8.33 µM (active); in test [3], 18.7 µM (active); in [4], 23.5 µM (active); in [5], 14.8 µM (active); in test [6] it was 18.7 µM (active). In addition, the Potency is 13.2 µM (active) in [7], 18.7 µM (active) in test [12] and 20 µM (active) in test [11].

As for `O=c1cc(O)c(Cl)c[nH]1`, the Potency entry in [1], in test [2] and in test [11] was “inactive” throughout. Further, the Potency in [3] was 7.43 µM (active); in [4], 8.33 µM (active); in test [5], 5.26 µM (active); in [6], 7.43 µM (active); in [7], 14.8 µM (active); in [12], 8.33 µM (active). Further, the activity (max response) in [10] was 20.2%.

Regarding `Cc1cccc(CN2CCN(C(c3ccccc3)c3ccc(Cl)cc3)CC2)c1` (stereo not given), the Potency was 20.9 µM (active) in test [1]; 11.9 µM (active) and 26.3 µM (active) in test [2]; 3.26 µM (active) and 28.2 µM (active) in [10]. The Potency entry in [3], in [4], in [5], in [6], in test [7] and in test [8] was “inactive” in each case. Also, the Potency result in test [13] was “inactive”.

As for `COc1cc2nccc(Oc3ccc(NC(=O)NC4CC4)c(Cl)c3)c2cc1C(N)=O`, the Potency in [1] was 0.461 µM (active); in test [2], 1.03 µM (active); in test [3], 26.4 µM (active); in [4], 23.5 µM (active); in test [5], 18.7 µM (active); in [6], 18.7 µM (active). Moreover, the Potency in [7] and in test [12] was 20.9 µM (active) each time. Moreover, the activity (max response) in test [10] was 3.51%. For the same compound, the Potency entry in test [11] is “inactive”.

For `CCNc1cc(NC2CCC(O)CC2)nc(Nc2ccc3c(ccn3Cc3ccccc3)c2)n1` (stereo not given), the Potency is 8.33 µM (active) in test [1] and 14.6 µM (active) in test [2]. Also, the Potency result in [3], in [4], in [5], in [6], in test [7] and in test [12] was “inactive” throughout. The Potency result in test [11] is “inactive”. For the same compound, the activity (max response) in [10] was -9.82%.

In the case of `CN(C)S(=O)(=O)c1ccc2c(c1)C(=Cc1cc3c([nH]1)CCCC3)C(=O)N2`, the Potency in test [1] was 0.833 µM (active); in [2] it was 1.66 µM (active). The Potency result in test [3], in [4], in test [5], in test [6], in [7] and in test [12] was “inactive” in each case. Moreover, the Potency entry in test [9] and in [11] was “inactive” throughout. Further, the activity (max response) in [10] was -10.1%.

On to `CCC(C)n1ncn(-c2ccc(N3CCN(c4ccc(OC[C@H]5CO[C@](Cn6cncn6)(c6ccc(Cl)cc6Cl)O5)cc4)CC3)cc2)c1=O` (stereo not given in full), for which the Potency in [1] was 2.88 µM (active); in [2], 1.59 µM (active). Besides, the Potency entry in [3], in test [4], in test [5], in [6], in test [7] and in test [12] was “inactive” each time. The Potency entry in test [11] is “inactive”. Besides, the activity (max response) in test [10] was -10.2% and 8.84%.

On to `CCCCCCCCCCCCCCCCCCCCCCO`, for which the Potency entry in test [1], in test [2], in test [3], in [4], in [5] and in test [6] was “inactive” in each case. The Potency entry in [7], in test [12], in test [9], in test [13] and in [11] was “inactive” throughout. Also, the activity (max response) in [10] was -13.9%.

As for `COCCOc1nc(-c2ccc(Cl)c(Cl)c2)n(-c2ccc(NC(=O)CCl)cc2)n1`, the Potency was 2.31 µM (active) in test [1], 1.48 µM (active) in test [2], 4470 nM (active) in test [10] and 0.199 µM (active) in test [11]. Moreover, the Potency result in [3], in test [4], in test [5], in [6], in [7] and in test [8] was “inactive” each time. Further, the Potency entry in test [9] and in [13] was “inactive” in each case.

For the compound `CCc1cc(C(N)=S)ccn1`, the Potency result in test [1], in test [2], in test [3], in test [4], in test [5] and in test [12] was “inactive” in each case. The Potency result in [11] is “inactive”. Moreover, the Potency is 14.8 µM (active) in test [6], 8.33 µM (active) in test [7] and 8.33 µM (active) in test [9]. Moreover, in test [10], the activity (max response) is 3.73% and -4.72%.

For `O=c1[nH]nc(OCCCc2ccc(Cl)cc2)c(NCc2cccnc2)c1Br`, the Potency is 4.11 µM (active) in test [1]; 4.11 µM (active) in test [2]; 11.8 µM (active) in [3]; 5.9 µM (active) in test [4]; 2.96 µM (active) in test [5]; 5.9 µM (active) in [6]. Moreover, the Potency in test [7] was 5.26 µM (active); in [8], 0.743 µM (active); in [9] it was 6.62 µM (active); in test [13], 14.8 µM (active); in test [10], 7940 nM (active).

With `CCn1c(C(=O)N(C2CC2)C2CC2)cc2c3c(ncn3C)c(Nc3cc(C)n(C)n3)nc21`, the Potency in test [1] was 1.03 µM (active) and 1.48 µM (active); in [2], 2.31 µM (active) and 3.72 µM (active); in test [9], 20.9 µM (active). Moreover, the Potency entry in test [3], in test [4], in test [5], in test [6], in [7] and in [12] was “inactive” throughout. In addition, in test [10], the activity (max response) was -6.84%.

For the compound `CC[C@H](C=C[C@@H](C)[C@H]1CC[C@H]2[C@@H]3CC=C4C[C@@H](O)CC[C@]4(C)[C@@H]3CC[C@]12C)C(C)C`, the Potency entry in [1], in [2], in [3], in [4], in test [7] and in test [12] was “inactive” throughout. The Potency entry in test [8], in test [9], in test [13] and in test [11] was “inactive” in each case. Further, in test [5], the Potency is 7.24 µM (active). In addition, the activity (max response) in test [10] was 10.2%.

As to `COc1ccc(-c2nc(N3CCOCC3)c3sc(CN(C)c4ncc(C(=O)NO)cn4)cc3n2)cn1`, the Potency is 0.0148 µM (active) in [1]; 0.0093 µM (active) in [2]; 0.0209 µM (active) in [3]; 0.0235 µM (active) in test [4]; 0.0166 µM (active) in test [5]; 0.0235 µM (active) in test [7]. In addition, the Potency was 0.0118 µM (active) in test [8]; 0.0074 µM (active) in test [9]; 0.0132 µM (active) in [13]; 355 nM (active) in test [10]; 0.0891 µM (active) in test [11].
